Most compounds without a hit are left out; they make up all but 10% or so of the library.
HEK cytotox = kills HEK 293 cells; HEK 293 viability, ATP luminescence (CellTiter-Glo), 48-72 h; Potency, µM (series often up to 115 µM), without a hit: top-dose activity change, negative = cytotoxicity, actives largely listed as inhibitors; 94,000 compounds, 6.6% hits; AID 1345083; note: % is set by controls: 0 for no effect and ±100 for the full control effect; nearly all actives have a fitted effect of over 60% in size
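HEK 293 cells seeded at 250 cells/well were exposed to compound for 48 or 72 hr at 37 degree Celsius. Viability taken as ATP content by CellTiter-Glo luminescence.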
NIH3T3 tox = kills NIH 3T3 cells. NIH 3T3 viability, CellTiter-Glo ATP luminescence, 48-72 h. AID 1345082. Potency, µM (highest dose often 96.7 µM), without a hit: at the highest dose activity change, negative = cytotoxicity, most hits filed as inhibitors. 94,000 compounds, 4.3% hits; note: % is set by controls: 0 for no effect and ±100 for the full control effect; nearly all actives have a fitted effect of over 55% in size
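Luminescent ATP readout (CellTiter-Glo, 10 min RT) after 48 or 72 hr compound exposure of NIH 3T3 cells seeded at 400 cells/well in 1536-well format; quantitative HTS.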
GPT2 inh = blocks human glutamate pyruvate transaminase 2 | Recombinant GPT2, coupled pyruvate oxidase/HRP Amplex Red fluorescence | Potency, µM (doses to about 57.7 µM), without a hit: top-dose activity change, negative = inhibition, hits mostly inhibitors | 100,000 compounds, 0.25% hits | AID 1671188; note: % is set by controls: 0 for no effect and ±100 for the full control effect; nearly all actives have a fitted effect of over 60% in size
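Inhibition is scored from Amplex Red fluorescence generated when pyruvate oxidase and HRP act on pyruvate released by GPT2. Reactions contain 10ng/uL enzyme, 250uM a-KG and 2mM L-alanine and run 30 min at room temperature.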
Luciferase inh = Photinus pyralis luciferase inhibition | P08659 | purified P. pyralis luciferase, luminescence, biochemical | Potency, µM (highest dose often 115 µM), hits mostly inhibitors | 76,000 compounds, 2.5% hits | AID 1347043; note: % is set by controls: 0 for no effect and ±100 for the full control effect; nearly all actives have a fitted effect of over 65% in size
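FLuc 10nM, D-luciferin 10uM, ATP 10uM, Mg acetate 10mM, Tris acetate pH 7.5, Tween/BSA; cpd qHTS; enzyme added last; CCD luminescence.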
hNpr1 antagonist = blocks ANP-stimulated signaling of human Npr1 receptor | AID 1347048 | 76,000 compounds, 1.6% hits | Potency, µM (top dose mostly 46.3 µM), inactives show top-dose activity change, negative = inhibition, most hits filed as inhibitors | HEK293 hNpr1 GloSensor cGMP, ANP-stimulated luminescence; calls by dose curve; note: % is set by controls: 0 for no effect and ±100 for the full control effect; nearly all actives have a fitted effect of over 60% in size
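Compound pre-incubated 30 min at room temperature on GloSensor-loaded HEK293 cells stably carrying hNpr1 and the pGS-40F cGMP biosensor. Stimulation uses hNppA at 0.1 nM final; luminescence is taken at baseline and 20 min post-agonist.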
Npr1 antag conf = hNpr1 antagonism, confirmation assay | shares compounds with hNpr1 antagonist | HEK293 hNpr1 cGMP GloSensor luminescence, ANP-stimulated | Potency, µM (titrated, usually from 57.6 µM), for the others: at the top dose activity change, negative = inhibition, hits mostly inhibitors | 1,400 compounds, 76% hits | AID 1347044; calls by dose curve; note: nearly all actives have a fitted effect of over 70% in size
NPR2 antag = selectivity test of Npr1 antagonists against human Npr2. shares compounds with hNpr1 antagonist. HEK293 hNpr2 GloSensor cGMP luminescence, CNP-stimulated. Potency, µM (top dose mostly 57.6 µM), inactives show at the top dose activity change, negative = inhibition, most hits filed as inhibitors. 1,400 compounds, 67% hits. AID 1347046; calls by dose curve; note: nearly all actives have a fitted effect of over 70% in size
FLuc counter = counter-screen for Npr1 antagonists: firefly luciferase inhibitors | shares compounds with hNpr1 antagonist | purified FLuc enzyme, luminescence, Km substrate | Potency, µM (top dose mostly 57.6 µM), inactives show top-dose activity change, negative = inhibition, usual class: inhibitors | 1,400 compounds, 0.7% hits | AID 1347047; note: 0% is about no effect
GloSensor cGMP = counter-screen for Npr1 antagonists: GloSensor control cell line; shares compounds with hNpr1 antagonist; HEK293 GloSensor cGMP, SNP-stimulated, luminescence; Potency, µM (top dose mostly 57.6 µM), inactives show at the highest dose activity change, negative = inhibition, hits mostly inhibitors; 1,400 compounds, 69% hits; calls by dose curve; note: % is set by controls: 0 for no effect and ±100 for the full control effect; nearly all actives have a fitted effect of over 70% in size
Starred values were filed as active, the others as inactive; i = inactive; ? = inconclusive; · = no result shown; [ ] = dose if it differs, or a comment. Unless noted, calls come from the whole dose curve; as a rule, active = well fitted curve in the direction sought with a large enough effect; inconclusive = small, poorly fitted or top-dose-only effect, or another doubt; inactive = no such curve, though single readings can be large; an effect the other way counts as inactive or inconclusive. Potency is the fitted concentration of half-maximal effect.

SMILES | HEK cytotox | NIH3T3 tox | GPT2 inh | Luciferase inh | hNpr1 antagonist | Npr1 antag conf | NPR2 antag | FLuc counter | GloSensor cGMP
CC1(CNc2ccccc2)COc2ccc(C(=O)NCCN3CCOCC3)cc2N1 (stereo unspecified) | ? | -5%[138 µM] | 2%[88.5 µM] | i | -2%[70.6 µM] | · | · | · | ·
O=C(c1ccccc1)N1CCc2sc(C(=O)N3CCN(c4ccc(F)cc4)CC3)cc2C1 | ? | ? | -8% | i | 7.1µM* | 9.7µM* | 11µM* | 1% | 6.9µM*
Cc1ccc(-n2c(C3CCN(C(=O)COc4cccc(C)c4)CC3)n[nH]c2=O)cc1 | 1% | ? | 1% | i | -14% | · | · | · | ·
Cc1ccc2nc(C3CCN(Cc4ccc(C#N)cc4)CC3)[nH]c(=O)c2c1 | ? | ? | i | i | ? | 17µM* | ? | 2% | 17µM*
CC(C)(Oc1nn(Cc2cccc(Cl)c2)c2ccccc12)C(=O)N1CCN(CCO)CC1 | ? | ? | 1% | i | ? | ? | ? | 4% | -2%
O=C(OCc1ccccc1)N1CCCN(c2cc(C3CC(O)C3)ncn2)CC1 (stereo unspecified) | ? | -27% | i | i | 8.9µM* | 15µM* | 15µM* | 5% | 14µM*
Cn1nc(C2CCCC2)cc1NC(=O)C1CCCC1 | -6%[172 µM] | -16%[138 µM] | -11%[88.5 µM] | · | · | · | · | · | ·
CCN1c2cc(C(=O)Nc3ccc(Cl)c(F)c3)ccc2C(=O)N2CCCCCC21 (stereo unspecified) | ? | ? | i | i | 0% | · | · | · | ·
CCn1cc(-c2cc3c(cn2)CN(Cc2ccncc2)CCN3)cn1 | ? | -37%[138 µM] | 2%[88.5 µM] | ? | -1%[70.6 µM] | · | · | · | ·
COCCOC1CN(C2CCN(C(=O)COc3ccc(F)cc3)CC2)C12CCCCC2 (stereo unspecified) | -23% | -22% | -5% | i | 0% | · | · | · | ·
Cn1cc(-c2ccc(O)c(F)c2)c2nc(COc3ccc(Cl)cc3)cn2c1=O | 32µM* | 32µM* | -8%[88.5 µM] | i | 14µM* | 31µM* | 31µM* | ? | 28µM*
Cn1ncc2c(C(=O)NCCCl)cc(-c3ccccc3C(F)(F)F)nc21 | -5% | -23% | · | · | · | · | · | · | ·
CC(C)(C)c1noc(-c2nnn3c2COC(c2ccc(F)cc2)C3)n1 (stereo unspecified) | ? | -17% | i | i | ? | ? | ? | 3% | -24%
COc1cccc(CC(=O)N2CCCN(c3cc(-c4ccc(Br)cc4)[nH]n3)CC2)c1 | 45µM* | 35µM* | ? | i | 11µM* | 24µM* | 24µM* | -1% | 22µM*
Cc1cnc(CN2CC3(CCC2=O)CCN(C(=O)[C@H]2C[C@@H]4C=C[C@H]2C4)CC3)cn1 | 3% | 3% | ? | i | 3% | · | · | · | ·
O=C(NCc1ccncc1)c1nc2c(o1)CCN(Cc1ccccc1F)CC2 | ? | -26%[138 µM] | 1%[88.5 µM] | i | ? | · | · | · | ·
O=C(C1CCC1)N1CCC(N2CC(OCC3CC3)C23CCOCC3)CC1 (stereo unspecified) | 1% | -6% | i | i | 1% | · | · | · | ·
O=C1NCc2ccccc2CC12CCN(Cc1cccc3ccccc13)C2 (stereo unspecified) | ? | ? | i | · | · | · | · | · | ·
CCN(Cc1cccc2cnccc12)CC1CCCN(CCc2cccc(F)c2)C1 (stereo unspecified) | 18µM* | 40µM* | -7% | i | ? | 24µM* | 19µM* | -2% | -1%
COc1ccc(OC)c(NC(=O)Cn2c(N3CCc4ccccc4C3)nc(C)cc2=O)c1 | 32µM* | 28µM* | i | i | ? | ? | ? | 1% | ?
Cc1ccccc1CN1CCc2nc(C(=O)NCc3ccncc3)oc2CC1 | ? | ? | i | i | 22µM* | 31µM* | 31µM* | -2%[86.2 µM] | 25µM*
O=C(N[C@H]1CO[C@H]2[C@@H]1OC[C@@H]2n1nnnc1Oc1ccc(-n2ccnc2)cc1)c1ccc(C(F)(F)F)cc1 | 35µM* | -33% | i | i | 11µM* | 17µM* | 14µM* | 2% | 15µM*
Clc1cccc(CN2CC[C@H](c3nc4ccccc4[nH]3)C2)c1 | 20µM* | ? | 0%[88.5 µM] | i | 25µM* | 40µM* | ? | -2%[86.2 µM] | ?
CCOc1ccc(NC(=O)Cn2c(-c3ccccc3)nc(C)cc2=O)cc1 | ? | ? | i | i | -3% | · | · | · | ·
CN1CCN(C(=O)c2ccc3nnc(C4CCCC4)n3c2)CC1 | -1%[172 µM] | -26%[138 µM] | i | · | · | · | · | · | ·
SMILES | HEK cytotox | NIH3T3 tox | GPT2 inh | Luciferase inh | hNpr1 antagonist | Npr1 antag conf | NPR2 antag | FLuc counter | GloSensor cGMP
COc1ccc(C(=O)Nc2ccc(-c3noc([C@@H]4CCCN4Cc4ccc(OC(F)(F)F)cc4)n3)cn2)cc1 | ? | ? | -1% | i | 11µM* | 12µM* | 11µM* | -20% | 11µM*
O=C(c1cccc(Br)c1)N1CCN(c2cc(-c3cccs3)[nH]n2)CC1 | ? | ? | i | i | -30% | ? | ? | -2% | -11%
O=C(C1CC1)N1CCCC(Cc2noc(-c3ccccn3)n2)C1 (stereo unspecified) | -26% | -20% | i | ? | 23% | · | · | · | ·
COc1ccc(C(=O)N2CCCN(c3cc(-c4ccccc4)[nH]n3)CC2)c(OC)c1 | 40µM* | -19% | ? | i | ? | 24µM* | ? | 2% | 24µM*
CCC[C@H]1CN(C(=O)c2ccccc2Cc2ccc(C)cc2)C[C@@H]1N | ? | 89µM* | i | i | -30% | ? | ? | -1% | -21%
Cc1ccc(C(=O)N2CCCCCCNC(=O)[C@@H]3C[C@@H](C(=O)N4CCc5ccccc5C4)C[C@@H]32)s1 | ? | -27% | 4% | i | -1% | · | · | · | ·
CC1=C[C@@H](CN2CCN(C)CC2)[C@H](C(C)C)C[C@H]1Cc1nnc(C)o1 | ? | 3%[174 µM] | -3%[88.5 µM] | i | 3%[70.6 µM] | · | · | · | ·

Screening data deposited in PubChem by National Center for Advancing Translational Sciences (NCATS).
